High-throughput results (PubChem)
This excerpt belongs to a sample that is enriched for hits.
ERG Ets-DNA blk: qHTS for Small Molecule Inhibitors of the ERG Ets/DNA interaction; Transcriptional regulator ERG (Homo sapiens), P11308; fluorescence polarization, His-ERG Ets domain / labelled DNA; Potency, µM (doses to about 76.9 µM), for inactives: top-dose FP activity, negative = inhibition, actives largely listed as inhibitors; hit rate 0.028% among 370,000; active = well fitted inhibition curve with a large enough effect in the polarisation, with a control signal flat; inconclusive = small, poorly fitted or top-dose-only effect, or effect the other way, or a change in a side signal; inactive = no such curve, though single readings can be large or run the other way; the % refers to the polarisation;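 note: polarization taken with two DNA probes labelled with fluorescein and Texas red; potency is the fitted concentration of half-maximal effect; % of control where 0% means no effect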
Target sequence (P11308 whole entry, looked up, the tested form may be a part): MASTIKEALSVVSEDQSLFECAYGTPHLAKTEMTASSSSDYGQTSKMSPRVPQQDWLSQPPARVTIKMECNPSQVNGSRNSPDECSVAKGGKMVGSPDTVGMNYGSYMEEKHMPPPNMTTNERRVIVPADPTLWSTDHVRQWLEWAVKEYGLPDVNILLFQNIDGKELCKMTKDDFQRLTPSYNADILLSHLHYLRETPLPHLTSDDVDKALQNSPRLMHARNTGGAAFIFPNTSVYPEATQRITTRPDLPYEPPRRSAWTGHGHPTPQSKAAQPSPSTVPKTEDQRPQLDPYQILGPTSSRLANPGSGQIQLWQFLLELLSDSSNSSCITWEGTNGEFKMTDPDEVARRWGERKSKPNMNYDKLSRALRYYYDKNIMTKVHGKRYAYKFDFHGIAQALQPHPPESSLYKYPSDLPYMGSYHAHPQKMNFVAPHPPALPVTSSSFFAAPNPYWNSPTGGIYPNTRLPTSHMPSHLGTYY
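His-tagged ERG Ets domain (1 uM in the protein solution; 300mM KCl, 50mM Tris-HCl, 1mM EDTA, 1mM DTT, pH 7.5) received compound, then a probe mix of 5 nM fluorescein-DNA and 100nM Texas-615-DNA. Fluorescence polarization was read for both dyes.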
Menin-MLL TR inh: qHTS Assay for Inhibitors Targeting the Menin-MLL Interaction in MLL Related Leukemias: Competition With Texas Red Labeled MLL-derived Mutant Peptide. O00255. Menin + Texas Red MLL mutant peptide, fluorescence polarization. Potency, µM (titrated, usually from 61.6 µM), inactives show at the highest dose FP activity change, negative = inhibition, usual class: inhibitors. hit rate 0.23% among 270,000. AID 1768, 2009; active = well fitted inhibition curve with a large enough effect in the polarisation, with a control signal flat, not every such curve was filed as active; inconclusive = small, poorly fitted or top-dose-only effect, or effect the other way, or a change in a side signal; inactive = no such curve, though single readings can be large or run the other way; the % refers to the polarisation; note: potency is the fitted concentration of half-maximal effect; % of control where 0% means no effect
Menin-MLL FL inh: qHTS Assay for Inhibitors Targeting the Menin-MLL Interaction in MLL Related Leukemias: Competition With Fluorescein Labeled MLL-derived Peptide | 290,000 tested, under 10 active | Fluorescence polarization, fluorescein-MLL peptide displacement from menin | AID 1766, 2009 | FP activity change, % at 61.4 µM; active = well fitted curve in the direction sought with a large enough effect in the polarisation, not every such curve was filed as active; inconclusive = small, poorly fitted or top-dose-only effect, or effect the other way, or a change in a side signal; inactive = no such curve, though single readings can be large or run the other way; the % refers to the polarisation; note: % of control where 0% means no effect
GoLoco inh red: qHTS Assay for Inhibitors of RGS12 GoLoco Motif Activity (Red Fluorophore); Potency, µM (top dose mostly 61.6 µM), for inactives: at the top dose activity, negative = inhibition, hits mostly inhibitors; Gai1:RGS12 GoLoco peptide FP, rhodamine, 10 min; hit rate 0.44% among 230,000; active = well fitted inhibition curve with a large enough effect, not every such curve was filed as active; inactive = no such curve, though single readings can be large or run the other way; note: potency is the fitted concentration of half-maximal effect; % is set by controls: 0 for no effect and ±100 for the full control effect; nearly all actives have a fitted effect of over 30% in size
CXXC DNA block: qHTS Fluorescence Polarization Assay for Inhibitors of MLL CXXC domain - DNA interaction | Histone-lysine N-methyltransferase 2A (Homo sapiens), Q03164 | MLL-CXXC / FITC-HOXA9 DNA fluorescence polarization | Potency, µM (titrated, usually from 115 µM), for inactives: at the highest dose activity change, negative = inhibition, most hits filed as inhibitors | hit rate 0.037% among 290,000; active = well fitted inhibition curve with a large enough effect in the polarisation, with a control signal flat, not every such curve was filed as active; inconclusive = small, poorly fitted or top-dose-only effect, or effect the other way, or a change in a side signal; inactive = no such curve, though single readings can be large or run the other way; the % refers to the polarisation; note: potency is the fitted concentration of half-maximal effect
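Purified MLL-CXXC (added from a 7 uM solution) was preincubated 5 min at ambient with pinned compounds in 50 mM Tris-HCl pH 7.5, 50 mM NaCl, 1 mM DTT, 0.05% BSA. Fluorescein-labeled HOX-A9 DNA (50 nM solution) followed, 30 min, then polarization read.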
Numbers without * were called inactive; i = inactive; ? = inconclusive; · = no result given; ! = not confirmed by another sample; [ ] = remark or other dose.

SMILES	ERG Ets-DNA blk	Menin-MLL TR inh	Menin-MLL FL inh	GoLoco inh red	CXXC DNA block
COc1ccc(N2CCN(c3ccc(C(N)=O)cc3[N+](=O)[O-])CC2)cc1	17%	17%	-2	8%	0%
Cc1cc(/C=N/Nc2ccc([N+](=O)[O-])cn2)c(C)n1-c1ccc(C(=O)O)cc1	8%	?	?	22%	10%
CN1C(=O)/C(=C/c2ccc(-c3ccccc3[N+](=O)[O-])o2)SC1=Nc1ccc(Cl)c(C(=O)O)c1	2%	5%	15	14µM*	-3%
CCC(=O)NC1=C(Cl)C(=O)C(NC(=O)CC)=C(Cl)C1=O	-23%	·	-5	1.3µM*	-2%
Oc1ccc2c(c1)OCC1(O)Cc3cc(O)c(O)cc3C21 (centres undefined)	13µM*	?	?	-165%	·
Oc1cc2c(cc1O)[C@H]1c3ccc(O)c(O)c3OC[C@@]1(O)C2	-15%	8%[24.8 µM]	-8	4µM*!	·
O=c1c2c3c(sc2n(Cc2ccc(F)cc2Cl)c(=O)n1-c1ccc(Cl)cc1)CCC3	2%	·	·	·	·
CCCCOc1ccc(C2=NC(c3ccncc3)=Nc3ccc(Br)cc3N2)cc1	-3%	·	·	·	·
CCOc1ccccc1NC(=O)c1cc2cc(C)ccc2n1C	-1%	·	·	·	·
COc1cc(OC)c(-c2c3cc(O)c(=O)cc-3oc3cc(O)c(O)cc23)cc1OC	-158%	?	?	i	?
COc1ccc(-c2cc(=O)c3ccc(O)cc3o2)cc1	35%	22µM*!	3	-3%	·
Cc1cccc([C@@H]2[C@@H]3C(=O)N(Cc4ccccc4)C(=O)[C@@H]3[C@]3(Cc4ccc(Cl)cc4)C(=O)N(c4ccc(Br)cc4)C(=O)N23)c1	6%	20µM*	0	·	19%
COc1ccc(C2CC(c3ccccc3)=NN2C(=O)COC(=O)c2cc(S(=O)(=O)N3CCOCC3)ccc2Cl)cc1 (centres undefined)	·	-3%	3	13µM*	0%
O=C(N/N=C\C=C\c1ccc2c(c1)OCO2)C1COc2cc3ccccc3cc2O1 (centres undefined)	-3%	20µM*	5	3%	-3%
N#Cc1ccc(NC(=O)Cn2c3[n+](c4ccc(C(F)(F)F)cc42)CCCCC3)cc1	1%	2%	4	4%	51%
COc1ccc(C(=O)Nc2ccc(NC(=O)c3cccs3)c(OC)c2)cc1Cl	-4%	?	0	5%	1%
COc1ccc(C(=O)Nc2ccccc2C(=O)NC(Cc2ccc(O)cc2)C(=O)NNC(=O)c2ccccc2Cl)cc1 (centres undefined)	5%	28µM*	3	14%	8%
C/C(N=NC(=[SH+])SCc1ccccc1)=C1\C=CC=CN1.[Cl][Cu]	·	·	·	-32%[14.2 µM]	·
COc1ccc(N2CCN(CC(O)COc3cc(C)cc(C)c3)CC2)cc1 (centres undefined)	-2%	-28%	-3	·	-6%
COC(=O)C1=C[C@@H](C(=O)OC)C2C3=C(C(=O)[C@@]2(C)NC(=O)c2ccccc2)[C@H](C)[C@@H]2C(=O)NC(=O)[C@@H]2[C@@H]3C1 (some centres undefined)	·	1%	-12	·	·
CC1(C)Oc2ccc3ccc(=O)oc3c2-c2cnoc21	7%	3%	1	10µM*	15%
Cc1cc2nc(C)c(=O)n(C)c2cc1C	14%	9%	-3	1%	3%
CC1CCC2C(=O)N3C(CCC(C)C3c3ccc(-c4ccco4)cc3)C(=O)N2C1c1ccc(-c2ccco2)cc1 (centres undefined)	·	-19%[11.7 µM]	7[11.7 µM]	·	·
CCOC(=O)c1c(C)oc2c1c(C=NCc1ccccn1)c(O)c1ccccc12	13%	3.5µM*	?	4%	-13%
CC(=O)NCCCC[C@H](NC(=O)OC(C)(C)C)C(=O)Nc1ccc2c(C(F)(F)F)cc(=O)oc2c1	·	-2%	0	·	·
SMILES	ERG Ets-DNA blk	Menin-MLL TR inh	Menin-MLL FL inh	GoLoco inh red	CXXC DNA block
COc1ccccc1NC(=O)Cn1nnc(-c2ccccc2NC(=O)c2cc3ccccc3oc2=O)n1	·	20µM*	-1	8%	-11%
CCCCn1cc2c(c1-c1ccc(Cl)cc1)c(=O)n(C)c(=O)n2C	2%	·	·	·	·
CCCCN(C)CCCNC(=O)Cn1ncc2c3ccccc3n(Cc3ccccc3F)c2c1=O	-2%	·	·	·	·
COC(=O)c1ccccc1NC(=O)Cn1cc(S(=O)(=O)Cc2ccccc2F)c2ccccc21	-3%	·	·	·	·
CCc1ccccc1OCCSc1nnc(-c2cc(OC)c(OC)c(OC)c2)o1	20%	·	·	·	·
Cn1c(=O)c2[nH]c(-c3ccccc3Cl)c(O)c2n(C)c1=O	6%	?	?	2µM*	-10%
CSC1=NC2C(N1)N(C)C(=O)N2C (centres undefined)	4%	4%	-1	16µM*	12%
C1CCCNCC1	·	·	·	22µM*	·
Cc1cccc(OCCc2c(C)[nH]c(=S)[nH]c2=O)c1	28µM*	-1%	5	-6%	3%
O=C(O)c1ccc(Cl)c2c1C1C=CCC1C(c1ccccn1)N2 (centres undefined)	·	?	?	10µM*	?
Oc1ccc(N=Cc2ccc(OCc3ccccc3)cc2)cc1	14µM*	?	-1	-103%	-8%
O=C1c2ccccc2C(=O)N1CC(O)COc1ccc(Cl)cc1 (centres undefined)	-1%	-27%	-1	·	12%
COc1cc(O)c2c(c1)oc(=O)c1c3cc(O)c(O)cc3oc21	·	?	0	·	·
Cc1ccc(-n2nc(C)c3c(C)cc(=O)n(CC(=O)NC(C)c4ccccc4)c32)cc1 (centres undefined)	0%	·	·	·	·
COC(=O)[C@H]1C[C@@H]1[C@H](NC(C)=O)c1ccccc1	·	0%	3	1.3µM*	·
COc1ccc(OC)c2c1C(=O)c1ccccc1C2=O	32µM*	-17%	?	7.9µM*	?
C/C(=N\NC(=O)c1ccc(Cl)c(Cl)c1)c1ccc(Br)s1	-4%	11µM*	2	-2%	5%
CC(=O)NN1C(=O)/C(=C2/Sc3ccc(Cl)cc3N2C)SC1=S	18%	35µM*	20	·	-3%
c1ccc(-c2n[nH]nc2-c2ccccc2)cc1	-3%	1%	1	0%	-5%
CCn1c(/C=C/Nc2ccccc2)[n+](CC)c2cc(Cl)c(Cl)cc21	5%	?	-9	1.6µM*	15%
O=C1c2ccccc2C(=O)c2c(O)ccc(O)c21	·	-4%	?	28µM*	·
COc1cccc(C2=Nn3c(nnc3-c3ccccc3C)SC2)c1	·	-20%	-4	·	·
O=C(CNCC1CCCO1)Nc1ccc(N2CCCCCC2)cc1 (centres undefined)	-1%	14µM*	2	-26%	8%
